For part of these data: Measured potencies and affinities stand elsewhere. Active and inactive are the calls of the source.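 How the source made its calls, unless noted: active means membrane potential signal rise above negative control mean plus 3 SD in both duplicates, also active in the earlier TRPC4 screen; inactive means the rest.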
What was measured:
[1] = system: TRPC4 beta (transient receptor potential cation channel C4), mouse; assay: TRPC4 cation channel opening, retest – cell-based, Fluo4 calcium, HEK293 TRPC4beta/mu-opioid, duplicates, 10 µM, confirmation (AID 2426;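 active means fluorescence ratio normalized to control raised more than 50% in primary screen plus both repeat runs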); conditions: Fluo4 calcium fluorescence, at 10 µM; hits give high values
[2] = system: transient receptor potential cation channel C4 beta (TRPC4), mouse; assay: TRPC4 cation channel opening, second retest – cell-based, second round, Fluo4, HEK293 TRPC4beta/mu-opioid, 1 µM, confirmation (AID 2461;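 active means primary screen active and over 50% activation in each of two duplicate runs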); conditions: Fluo4 calcium fluorescence, at 1 µM; hits give high values
[3] = system: TRPC4 (transient receptor potential cation channel C4 beta), mouse; assay: potentiation of DAMGO EC20 TRPC4 response – cell-based, second round, Fluo-4, HEK293 TRPC4beta/mu-opioid, 1 µM, confirmation (AID 2554;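 active means primary screen hit whose fluorescence ratio, in both repeats, exceeds the weak agonist control mean by 3 SD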); conditions: DAMGO EC20, Fluo-4 calcium flux, at 1 µM; hits give high values
[4] = system: TRPC4 beta (transient receptor potential cation channel C4), mouse; assay: potentiation of DAMGO EC20 TRPC4 response – cell-based, Fluo-4, HEK293 TRPC4beta/mu-opioid, confirmation (AID 2555;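 active means primary screen hit whose calcium fluorescence ratio, in both repeats, exceeds the weak agonist control mean by 3 SD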); conditions: DAMGO EC20, Fluo-4 calcium flux, at 10 µM; hits give high values
[5] = target: Short transient receptor potential channel 4 (Mus musculus) (UniProt Q9QUQ5); assay: blockers of DAMGO-evoked TRPC4 calcium flux – cell-based, Fluo4, HEK293 TRPC4beta/mu-opioid, confirmation (AID 2636;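 active means calcium signal cut by more than 3 SD below the full-agonist control yet still positive, in both repeats and the earlier primary screen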); conditions: at 10 µM; hits give high values
Short transient receptor potential channel 4 (Mus musculus), sequence (Q9QUQ5 whole entry, looked up): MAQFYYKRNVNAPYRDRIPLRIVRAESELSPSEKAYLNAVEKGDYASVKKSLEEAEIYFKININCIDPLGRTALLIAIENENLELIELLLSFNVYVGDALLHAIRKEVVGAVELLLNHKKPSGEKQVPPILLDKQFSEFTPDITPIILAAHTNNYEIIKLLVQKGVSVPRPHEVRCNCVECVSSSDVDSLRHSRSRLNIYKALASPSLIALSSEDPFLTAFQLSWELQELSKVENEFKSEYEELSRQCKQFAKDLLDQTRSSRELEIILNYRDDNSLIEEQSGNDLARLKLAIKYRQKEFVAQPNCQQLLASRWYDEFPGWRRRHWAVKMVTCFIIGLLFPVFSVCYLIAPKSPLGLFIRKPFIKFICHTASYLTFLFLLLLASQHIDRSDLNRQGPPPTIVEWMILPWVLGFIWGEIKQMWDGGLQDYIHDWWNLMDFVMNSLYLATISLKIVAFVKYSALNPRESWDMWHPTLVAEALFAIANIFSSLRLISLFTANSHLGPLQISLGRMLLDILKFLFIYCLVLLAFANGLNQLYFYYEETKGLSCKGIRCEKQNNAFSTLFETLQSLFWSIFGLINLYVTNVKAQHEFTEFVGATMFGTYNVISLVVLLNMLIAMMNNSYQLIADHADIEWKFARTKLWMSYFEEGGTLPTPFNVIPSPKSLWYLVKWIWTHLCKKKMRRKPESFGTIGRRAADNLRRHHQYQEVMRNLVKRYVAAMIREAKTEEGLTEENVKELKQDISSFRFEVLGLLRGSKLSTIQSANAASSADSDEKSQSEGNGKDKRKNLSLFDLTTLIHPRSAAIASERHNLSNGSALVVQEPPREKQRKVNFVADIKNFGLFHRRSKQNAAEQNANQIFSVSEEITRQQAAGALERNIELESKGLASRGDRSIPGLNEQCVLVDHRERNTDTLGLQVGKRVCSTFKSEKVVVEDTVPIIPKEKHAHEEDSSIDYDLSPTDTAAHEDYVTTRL

[6] = target: Short transient receptor potential channel 4 (Mus musculus) (UniProt Q9QUQ5); assay: blockers of DAMGO-evoked TRPC4 calcium flux – cell-based, second round, Fluo4, HEK293 TRPC4beta/mu-opioid, 1 µM, confirmation (AID 2637;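 active means calcium signal ratio cut to more than 3 SD under the fully stimulated control mean yet still positive, in both repeats and the primary screen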); conditions: at 1 µM; hits give high values
[7] = target: Short transient receptor potential channel 4 (Mus musculus) (UniProt Q9QUQ5); assay: calcium entry via TRPC4 opening agents – cell-based, HEK293 TRPC4/mu-opioid, Fluo-4 calcium, dose response (AID 434937;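 active means primary screen activator hit with a dose response curve and TRPC4 channel activation at any tested dose; inactive means no activation, no dose response, or not a primary hit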)
[8] = target: Short transient receptor potential channel 4 (Mus musculus) (UniProt Q9QUQ5); assay: potentiation of DAMGO-evoked TRPC4 calcium signal – cell-based, HEK293 TRPC4/mu-opioid, Fluo-4 calcium, EC20 DAMGO, dose response (AID 434941;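 active means earlier screen potentiator hit that boosts the TRPC4 ion channel at some dose, with a dose response; inactive means no potentiation, no dose response, or not a prior hit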;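 further: calcium entry triggered by an EC20 dose of DAMGO at the co-expressed mu-opioid receptor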)
[9] = target: Short transient receptor potential channel 4 (Mus musculus) (UniProt Q9QUQ5); assay: block of DAMGO-driven TRPC4 calcium entry – cell-based, HEK293 TRPC4/mu-opioid, Fluo-4 calcium, dose response (AID 434942;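 active means primary screen inhibitor hit that blocks the TRPC4 channel at some tested dose, yielding a dose curve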)
[10] = target: Short transient receptor potential channel 6 (Mus musculus) (UniProt Q61143); assay: TRPC6 blockade by TRPC4 inhibitor hits – cell-based, HEK293, membrane potential dye, duplicate, selectivity assay for TRPC4 inhibitor project, confirmation (AID 434948;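 active means active in primary screen and both duplicates, each dropping signal beyond three positive-control SD with fluorescence still positive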); conditions: HEK293 TRPC6, membrane potential dye fluorescence, at 10 µM, stimulated with maximal-effect acetylcholine; hits give high values
Short transient receptor potential channel 6 (Mus musculus), sequence (Q61143 whole entry, looked up): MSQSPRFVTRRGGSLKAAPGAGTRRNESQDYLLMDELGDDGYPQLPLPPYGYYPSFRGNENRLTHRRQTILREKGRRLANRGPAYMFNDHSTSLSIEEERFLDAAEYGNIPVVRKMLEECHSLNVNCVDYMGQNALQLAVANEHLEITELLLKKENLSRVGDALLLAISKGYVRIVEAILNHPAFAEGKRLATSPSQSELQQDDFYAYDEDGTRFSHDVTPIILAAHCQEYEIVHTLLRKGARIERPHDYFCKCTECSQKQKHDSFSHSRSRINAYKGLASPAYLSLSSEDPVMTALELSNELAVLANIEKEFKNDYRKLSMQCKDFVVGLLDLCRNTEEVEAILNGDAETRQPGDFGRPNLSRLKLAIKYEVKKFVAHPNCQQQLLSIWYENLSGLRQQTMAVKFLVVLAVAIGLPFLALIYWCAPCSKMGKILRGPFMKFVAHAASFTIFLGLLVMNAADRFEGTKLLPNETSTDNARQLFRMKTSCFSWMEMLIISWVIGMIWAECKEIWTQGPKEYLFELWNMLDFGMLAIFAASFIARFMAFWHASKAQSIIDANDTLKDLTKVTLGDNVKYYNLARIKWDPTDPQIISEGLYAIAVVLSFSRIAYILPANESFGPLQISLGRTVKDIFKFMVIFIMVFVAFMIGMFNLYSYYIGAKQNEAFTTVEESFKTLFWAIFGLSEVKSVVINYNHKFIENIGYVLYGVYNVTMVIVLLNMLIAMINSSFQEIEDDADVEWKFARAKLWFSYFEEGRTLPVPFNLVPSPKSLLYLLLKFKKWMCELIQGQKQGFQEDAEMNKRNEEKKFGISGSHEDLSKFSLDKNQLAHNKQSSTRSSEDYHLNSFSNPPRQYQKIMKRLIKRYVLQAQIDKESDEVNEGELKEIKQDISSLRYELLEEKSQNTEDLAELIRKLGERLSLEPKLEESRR

[11] = target: Short transient receptor potential channel 6 (Mus musculus) (UniProt Q61143); assay: TRPC6 opening by TRPC4 activator hits – cell-based, HEK293, membrane potential dye, duplicate, selectivity assay for TRPC4 activator project, confirmation (AID 434950); conditions: HEK293 TRPC6, membrane potential fluorescence, at 10 µM; activation: hits give high values; outcome: activation
[12] = target: Short transient receptor potential channel 6 (Mus musculus) (UniProt Q61143); assay: positive modulators of mouse TRPC6 channel – HEK293 cells, membrane potential dye, duplicate, selectivity assay for TRPC4 potentiator project, confirmation (AID 434952;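 active means compound raising the membrane signal above positive-control mean plus 3 SD in both repeats, and a primary screen hit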); conditions: HEK293 TRPC6, membrane potential dye fluorescence, at 10 µM, maximal acetylcholine added after compound; hits give high values
[13] = target: Short transient receptor potential channel 4 (Mus musculus) (UniProt Q9QUQ5); assay: calcium flux activators in TRPC4/5HT1a cells, counter-screen for TRPC4 activator project, cell-based, second counter screen, HEK293 TRPC4/5HT1a, Fluo-4 (AID 434977;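 active means calcium signal rise above buffer-control mean plus 5 SD in both duplicates, and also a hit in the primary screen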); conditions: Fluo-4 calcium flux, at 10 µM; hits give high values
[14] = serotonin-gated TRPC4 signal block – cell-based, second counter screen, HEK293 TRPC4/5HT1a, Fluo-4, counter-screen for TRPC4 inhibitor project, confirmation (AID 434978;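 active means primary screen active whose calcium signal fell more than 3 SD beyond the full-serotonin control mean in both duplicate plates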;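 further: serotonin given first at submaximal then at maximal dose after compound preincubation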); conditions: Fluo-4 calcium flux, at 10 µM, serotonin added to trigger calcium flux; hits give high values
[15] = system: TRPC4 (mouse), co-expressed with 5HT1a in HEK293; assay: enhancement of serotonin-evoked TRPC4 response – cell-based, second counter screen, HEK293 TRPC4/5HT1a, Fluo-4, counter-screen for TRPC4 potentiator project, confirmation (AID 434979;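 active means signal rise over 3 SD above mean of control wells given weak agonist, in both repeats and first screen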); conditions: Fluo-4 calcium flux, at 10 µM, serotonin added at its EC20 dose; hits give high values
[16] = nonspecific calcium rise without TRPC4 – cell-based, HEK293 mu-opioid receptor line, counter-screen for TRPC4 activator project, confirmation (AID 449723;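 active means hit in primary screen, with calcium signal over 5 SD above buffer well mean in both duplicates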;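 further: counter screen cells carry the mu-opioid receptor alone and lack TRPC4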); conditions: HEK293 mu-opioid cells, Fluo-4 calcium fluorescence, at 10 µM; hits give high values
[17] = nonspecific potentiation of DAMGO calcium response – cell-based, HEK293 mu-opioid receptor line, counter-screen for TRPC4 allosteric potentiator project, confirmation (AID 449724;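 active means calcium signal rise more than 3 SD above the low-dose agonist control mean, in both duplicate plates and the primary screen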); conditions: HEK293 mu-opioid receptor cells, Fluo-4 calcium flux, at 10 µM, compound added before EC20 DAMGO stimulus; hits give high values

Measured: potentiation

O=C(c1ccccc1F)N1CCN(c2ccc([N+](=O)[O-])cc2-n2cccc2)CC1
active: [4] 20% | [15] 17.1%
inactive: all other assays above

O=C(NC1CC1)c1ccc2c(c1)N(Cc1ccc(Cl)cc1)CCS2
inactive: all assays above

COc1cc(C2c3c(-c4ccccc4)n[nH]c3C(=O)N2c2ccccc2)ccc1O (stereo not given)
active: [4] 16% | [15] 17%
inactive: all other assays above

Cc1ccc(C(=O)NNC(=O)C2CSC3(C)CCC(=O)N23)cc1 (stereo not given)
active: [15] 7.03%
inactive: all other assays above

CCCCNc1c(-c2ccc(SC(C)CC)c(OC)c2)nc2ccc(C)cn12 (stereo not given)
inactive: all assays above

CCN(CC)CCN(Cc1cc2cc3c(cc2[nH]c1=O)OCCO3)C(=O)NC1CCCCC1
inactive: all assays above

Cc1cc2nc(CSc3ccc(Cl)cc3)cc(=O)n2[nH]1
inactive: all assays above

CCOC(=O)C1=C(NC(=S)NC(=O)c2ccccc2)c2ccccc2CC1(C)C
active: [4] 12% | [15] 27.1%
inactive: all other assays above

COC(=O)[C@@]12CCCCN1[C@H](c1ccc(-c3ccccc3)cc1)[C@@H]1C(=O)N(C)C(=O)[C@@H]12
active: [15] 20.4%
inactive: all other assays above

Cc1cccc(C)c1OCC(=O)N1CC2(C)CC1CC(C)(C)C2 (stereo not given)
inactive: all assays above

Oc1ccccc1-c1cc(-c2ccco2)[nH]n1
inactive: all assays above

Oc1c(Br)cc(Br)c(/C=N/n2c(-c3ccccc3)n[nH]c2=S)c1Br
active: [4] 18%
inactive: all other assays above

COc1ccc(CN2CCN(c3nc4ccccc4s3)CC2)cc1
active: [15] 12.4%
inactive: all other assays above

NS(=O)(=O)c1ccc(Oc2ccc(S(N)(=O)=O)cc2)cc1
inactive: all assays above

COc1cc2c(C(=O)N3CCN(C)CC3)c(CSc3ccccc3)n(C)c2cc1Br
active: [4] 25% | [15] 10.5%
inactive: all other assays above

Reference: PubChem BioAssay
